# Source: PubChem BioAssay
# Shown are actives, neighbours in structure and some others; about 3.7% of the full set was active somewhere.
# A549 viability: A549 cytotoxicity, counter-screen for Nrf2 inhibitors | A549 ARE-Fluc cells, CellTiter-Fluor viability, 18-24 h | Potency, µM (series often up to 46 µM), inactives show at the highest dose activity change, negative = cytotoxicity, usual class: inhibitors | actives 0.16% (n = 390,000); further: on the % scale 0 is the no-effect control and ±100 the full control effect
#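 Cytotoxicity counterscreen: CellTiter-Fluor fluorescence was measured in A549 ARE_Fluc cells after 18-24 h of compound exposure in a concentration series. The subsequent BugLite luminescent read reports ARE-luciferase activity.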
# Nrf2 block: inhibitors of Nrf2 signaling. A549 ARE-Fluc reporter, luciferase luminescence, 18-24 h. actives 2.1% (n = 360,000). Potency, µM (doses to about 46 µM), without a hit: at the top dose activity change, negative = inhibition, hits mostly inhibitors; further: on the % scale 0 is the no-effect control and ±100 the full control effect; nearly all actives have a fitted effect of over 60% in size
#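 Two sequential reads on A549 ARE_Fluc cells exposed to compound for 18-24 h: a CellTiter-Fluor fluorescence read for viability, then a luciferase luminescence read for Nrf2/ARE activity.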
# Nrf2 ARE act: Nrf2 pathway activation; Potency, µM (series often up to 46.1 µM), without a hit: top-dose activation, usual class: activators; AID 624171; AREc32 ARE-luciferase reporter (MCF7-derived line), luminescence, 24 h; actives 0.31% (n = 410,000); further: % of control where 0% means no effect; nearly all actives have a fitted effect of over 65% in size
#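 Quantitative high-throughput format: AREc32 reporter cells, 1000 per well, received compound by pin transfer and were incubated 24 hr at 37 deg C, 5% CO2, before Steady-Glo luminescence detection.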
# ELG1 DNA repair: inhibitors of ELG1-dependent DNA repair in HEK293T cells | HEK293T ELG1-luciferase reporter, luminescence, 16 h; DNA damage induced by 5-fluorouridine | Potency, µM (series often up to 46.1 µM), for the others: top-dose activity change, negative = inhibition, usual class: inhibitors | actives 2.3% (n = 330,000); further: on the % scale 0 is the no-effect control and ±100 the full control effect; nearly all actives have a fitted effect of over 55% in size
#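 5-Fluorouridine DNA damage + compound/DMSO, 2,000 cells/well, 16 h, 37 °C/5% CO2. ONE-Glo, 30 min RT, luminescence. Readout = decrease in reporter signal.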
# ELG1 FLuc counter: luciferase inhibition in cell-free luciferin readout for ELG1 hits; actives 3% (n = 350); Potency, µM (doses to about 46.1 µM), inactives show at the highest dose activity change, negative = inhibition, usual class: inhibitors; cell-free firefly luciferase luminescence counter-screen, ViewLux; shares compounds with ELG1 DNA repair; further: on the % scale 0 is the no-effect control and ±100 the full control effect
# ELG1-Luc inh: inhibits ELG1-dependent DNA repair in HEK293T cells, confirmed; actives 68% (n = 670); shares compounds with ELG1 DNA repair; HEK293T ELG1-luciferase levels, luminescence; cells co-treated with 5-fluorouridine; Potency, µM (titrated, usually from 46.1 µM), inactives show top-dose activity change, negative = inhibition, hits mostly inhibitors; further: on the % scale 0 is the no-effect control and ±100 the full control effect; nearly all actives have a fitted effect of over 55% in size
# Target sequence (Q96QE3 whole entry, looked up): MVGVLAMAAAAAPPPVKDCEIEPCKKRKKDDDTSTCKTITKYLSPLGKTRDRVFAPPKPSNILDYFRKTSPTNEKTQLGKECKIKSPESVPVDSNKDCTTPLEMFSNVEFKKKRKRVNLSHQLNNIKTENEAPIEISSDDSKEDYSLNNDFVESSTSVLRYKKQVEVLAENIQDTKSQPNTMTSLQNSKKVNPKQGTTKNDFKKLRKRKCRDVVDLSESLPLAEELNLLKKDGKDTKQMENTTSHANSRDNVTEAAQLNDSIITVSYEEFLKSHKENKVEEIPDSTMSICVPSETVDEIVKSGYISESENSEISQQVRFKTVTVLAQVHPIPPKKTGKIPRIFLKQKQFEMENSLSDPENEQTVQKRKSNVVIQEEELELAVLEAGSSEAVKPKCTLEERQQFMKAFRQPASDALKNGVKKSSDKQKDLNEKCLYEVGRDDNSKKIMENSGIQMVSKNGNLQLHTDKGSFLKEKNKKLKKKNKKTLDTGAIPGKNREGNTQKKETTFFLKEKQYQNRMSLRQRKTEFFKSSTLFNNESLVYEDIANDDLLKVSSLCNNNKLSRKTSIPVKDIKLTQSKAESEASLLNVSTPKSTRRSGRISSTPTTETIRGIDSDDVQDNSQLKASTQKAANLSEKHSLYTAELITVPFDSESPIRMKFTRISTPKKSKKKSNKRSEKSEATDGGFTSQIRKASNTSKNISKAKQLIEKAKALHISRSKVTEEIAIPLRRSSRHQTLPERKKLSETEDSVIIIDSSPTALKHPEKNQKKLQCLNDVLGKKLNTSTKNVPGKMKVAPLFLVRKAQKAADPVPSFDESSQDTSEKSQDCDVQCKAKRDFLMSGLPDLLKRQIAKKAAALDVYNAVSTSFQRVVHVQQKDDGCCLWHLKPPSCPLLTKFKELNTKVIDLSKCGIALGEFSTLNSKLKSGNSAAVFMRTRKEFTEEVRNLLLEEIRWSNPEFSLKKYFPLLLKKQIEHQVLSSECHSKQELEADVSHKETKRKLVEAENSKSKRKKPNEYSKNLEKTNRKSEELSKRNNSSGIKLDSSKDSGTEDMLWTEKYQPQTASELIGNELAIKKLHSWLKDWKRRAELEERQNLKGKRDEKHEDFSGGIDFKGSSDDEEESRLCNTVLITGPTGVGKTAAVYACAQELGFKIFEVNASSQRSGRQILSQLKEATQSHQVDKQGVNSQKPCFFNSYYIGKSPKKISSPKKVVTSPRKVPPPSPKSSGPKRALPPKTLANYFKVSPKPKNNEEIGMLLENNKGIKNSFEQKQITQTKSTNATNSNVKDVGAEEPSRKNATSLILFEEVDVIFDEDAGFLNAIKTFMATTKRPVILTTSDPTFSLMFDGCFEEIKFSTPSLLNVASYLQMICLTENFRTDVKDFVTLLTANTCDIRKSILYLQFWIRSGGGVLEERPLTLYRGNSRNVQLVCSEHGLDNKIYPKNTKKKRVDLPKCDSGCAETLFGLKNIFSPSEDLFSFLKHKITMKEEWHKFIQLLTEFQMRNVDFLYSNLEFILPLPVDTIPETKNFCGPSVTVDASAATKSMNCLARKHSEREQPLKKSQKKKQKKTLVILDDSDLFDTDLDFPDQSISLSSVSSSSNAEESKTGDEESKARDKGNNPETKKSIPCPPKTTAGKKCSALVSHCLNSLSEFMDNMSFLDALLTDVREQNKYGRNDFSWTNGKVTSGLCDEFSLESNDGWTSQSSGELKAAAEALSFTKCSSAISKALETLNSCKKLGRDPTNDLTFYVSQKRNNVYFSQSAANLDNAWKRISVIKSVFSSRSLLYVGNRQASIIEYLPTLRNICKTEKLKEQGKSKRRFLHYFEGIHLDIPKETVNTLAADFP
# ELG1-Luc MMS: MMS-stimulated human ELG1 repair inhibition, confirmed; AID 624249; shares compounds with ELG1 DNA repair; Potency, µM (doses to about 46.1 µM), without a hit: at the top dose activity change, negative = inhibition, actives largely listed as inhibitors; HEK293T luciferase-tagged ELG1 level, MMS stimulated; actives 53% (n = 670); further: on the % scale 0 is the no-effect control and ±100 the full control effect; nearly all actives have a fitted effect of over 60% in size
# ELG1 5-FU: confirmation of ELG1 repair inhibitors: viability with 5FU. shares compounds with ELG1 DNA repair. cell viability with 5-FU, ELG1-dependent repair. Potency, µM (doses to about 46.1 µM), inactives show at the highest dose activity change, negative = viability loss, usual class: cytotoxic. 670 tested, under 10 active. AID 624250;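 further: ELG1-luc HEK293T cells cotreated with 5-fluorouridine at 10 µM final; viability measured 16 h after compound addition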
# ELG1 MMS viab: confirmation of ELG1 repair inhibitors: viability with MMS | Potency, µM (series often up to 46.1 µM), inactives show top-dose activity change, negative = viability loss, actives largely listed as cytotoxic | AID 624251 | shares compounds with ELG1 DNA repair | Cell viability with MMS, ELG1-dependent DNA repair | actives 33% (n = 670);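 further: ELG1-luc HEK293T cells co-treated with 10 µM MMS; viability read 16 h after compound addition; on the % scale 0 is the no-effect control and ±100 the full control effect; nearly all actives have a fitted effect of over 60% in size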
# Cell viab unstim: counter-screen for ELG1 repair inhibitors: unstimulated cell viability; shares compounds with ELG1 DNA repair; cell viability counter-screen, unstimulated, luminescence; Potency, µM (highest dose often 45.9 µM), for the others: top-dose activity change, negative = loss of viability, usual class: cytotoxic; actives 8% (n = 900); AID 624252;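 further: compound exposure lasted 16 hours before reading; on the % scale 0 is the no-effect control and ±100 the full control effect; nearly all actives have a fitted effect of over 55% in size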
# FLuc biochem: inhibits purified firefly luciferase, counter-screen for ELG1 hits. purified firefly luciferase, luminescence counter-screen. Potency, µM (top dose mostly 57.5 µM), inactives show at the top dose activity, negative = inhibition, most hits filed as inhibitors. shares compounds with ELG1 DNA repair. AID 624253. actives 10% (n = 350); further: on the % scale 0 is the no-effect control and ±100 the full control effect
# The depositor's hits bear a star; ? = inconclusive; . = no result given; [ ] = remark or other dose. The call rests on the fitted dose curve; in most records, active means well fitted curve in the direction sought with a large enough effect; inconclusive means small, poorly fitted or top-dose-only effect, or another doubt; inactive means no such curve, though single readings can be large; an effect the other way counts as inactive or inconclusive. Potency means the concentration at half of the fitted maximal effect.
SMILES,A549 viability,Nrf2 block,Nrf2 ARE act,ELG1 DNA repair,ELG1-Luc inh,ELG1-Luc MMS,ELG1 5-FU,ELG1 MMS viab,Cell viab unstim,others
CCCC(=O)Oc1ccc2[nH]c(C(=O)c3cc4ccccc4[nH]3)cc2c1,.,.,.,.,.,.,.,.,3%,
COc1ccc(CNC(=O)C2CCN(C(=O)c3ccc(F)cc3)CC2)cc1OC,0%,1%,0%,9%,.,.,.,.,.,
O=C1CCc2cc(NS(=O)(=O)c3ccccc3)cc3c2N1CCC3,7%,-17%,6%,?,.,.,.,.,6%,ELG1 FLuc counter=14%;FLuc biochem=0%
O=c1oc2ccccc2cc1-c1ccc(O)cc1,-1%,19%,7%,?,.,.,.,.,.,
OCCN1CCN(c2ncnc3ccc(Br)cc23)CC1,2%,-17%,-3%,2.1µM*,?,?,-2%,5%,4%,
Cc1nc(N2CCN(c3ccccn3)CC2)c2c(C)c(C(=O)Nc3c(C)cc(Br)cc3C)sc2n1,4%,-30%,0%,?,.,.,.,.,.,
O=C(CSc1nnc(Cc2ccccc2)c(=O)[nH]1)Nc1ccccc1,1%,5%,-1%,11%,.,.,.,.,.,
COc1ccc(-c2nc3c(c(SCC(=O)N4CCOCC4)n2)Cc2c(CO)cnc(C)c2O3)cc1,-10%,-11%,1%,1.3µM*,3.5µM*,?,6%,-2%,-16%,ELG1 FLuc counter=20%;FLuc biochem=0%
COc1cc2c(cc1NC(=O)CSc1nnc(Cc3cccs3)n1C)oc1ccccc12,-2%,2%,16%,?,.,.,.,.,.,
O=C1c2cccc(OCc3ccc(F)cc3)c2CCN1Cc1ccccc1,2%,?,2%,?,?,4.4µM*,-10%,6.3µM*,?,
CN(C)c1ccc(/C=C/c2ccc3ccccc3[n+]2[O-])cc1,.,.,.,.,.,.,.,.,13µM*,ELG1 FLuc counter=-63%;FLuc biochem=0.092µM*
Cn1cccc1C(=O)OCC(=O)Nc1sccc1C#N,5%,?,17%,?,.,.,.,.,0%,
O=C(CSc1oc(-c2ccc(F)cc2)nc1S(=O)(=O)c1ccccc1)NC1CCCCC1,2%,3%[9.27 µM],0%,.,.,.,.,.,.,
COc1cc(C(=O)Nc2ccccc2C(=O)Nc2ccccn2)cc(OC)c1OC,-1%,-10%,-1%,2µM*,3.5µM*,13µM*,?,?,?,
Cc1cccc(/C=C/c2onc(C)c2S(=O)(=O)N2CCC(C(=O)N3CCC(C)CC3)CC2)c1,?,?,0%,1.8µM*,1.3µM*,13%,?,-6%,?,
Cc1noc(/C=C/c2ccco2)c1S(=O)(=O)N1CCC(C(=O)N(C)Cc2ccccc2)CC1,-3%,-3%,8%,4.6µM*,3.1µM*,29%,?,-1%,-11%,
Cc1cc(NC(=O)c2cnn3c(C(F)(F)F)cc(-c4ccccc4)nc23)no1,-2%,-17%,0%,7.3µM*,5µM*,?,10%,?,?,ELG1 FLuc counter=98%;FLuc biochem=-4%
COc1ccc(C(CNc2nc(-c3cccnc3)nc3ccccc23)N(C)C)cc1 (configuration not stated),-4%,-3%,21%,-25%,18µM*,?,?,0%,-9%,ELG1 FLuc counter=-2%;FLuc biochem=-7%
COc1cc(C=C2CN(C)C(=O)C2=O)ccc1O,.,.,-1%,.,.,.,.,.,.,
Cc1ccc(S(=O)(=O)N2CCOCC2)cc1NC(=O)COc1cccc(-n2cnnn2)c1,-4%,-7%,3%,-7%,.,.,.,.,.,
O=C(COc1ccccc1Cl)Nc1ccc(-c2nc3ccccc3s2)cc1,-1%,9%,5%,.,.,.,.,.,?,
COc1cccc(NC(=O)COC(=O)c2sccc2C)c1,-14%,?,5%,?,.,.,.,.,-4%,
Oc1ccccc1-c1cc(-c2ccccc2)n[nH]1,7%,?,20%,?,.,.,.,.,-2%,
Cc1occc1C(=O)Nc1cccc(C(F)(F)F)c1,?,-4%,3%,11%,.,.,.,.,.,
O=C(Nc1nc(-c2cccs2)cs1)c1cccc(S(=O)(=O)N2CCCCC2)c1,-27%,?,16%,?,.,.,.,.,.,
SMILES,A549 viability,Nrf2 block,Nrf2 ARE act,ELG1 DNA repair,ELG1-Luc inh,ELG1-Luc MMS,ELG1 5-FU,ELG1 MMS viab,Cell viab unstim,others
COC(=O)c1[nH]c2c(c1C)C(=O)CC(c1ccc(OC)c(OC)c1)C2 (configuration not stated),-4%,?,0%,?,.,.,.,.,.,
COc1ccc(C(=O)O/N=C(\N)Cc2ccc(Cl)cc2)cc1OC,?,?,1%,?,.,.,.,.,.,
O=C(NCc1ccco1)c1ccc(-c2ccc3nccn3c2)cc1,.,.,8%,.,.,.,.,.,.,
CCCCc1ccc(S(=O)(=O)NC2CCS(=O)(=O)C2)cc1 (configuration not stated),-2%,18µM*,2%,3.7µM*,1%,11µM*,-7%,11µM*,-18%,
Cc1ccc(NC(=S)N(Cc2cccs2)Cc2cc3cccc(C)c3[nH]c2=O)cc1,-4%,7%,0%,?,4.4µM*,?,?,-4%,-12%,
O=C1CCN(Cc2ccccc2)C=C1c1ccc(Cl)cc1,5%,2%,4%,5%,.,.,.,.,.,
CC1(c2nnnn2Cc2ccccc2)CCC(=O)N1Cc1ccco1 (configuration not stated),.,.,0%,.,.,.,.,.,.,
